# The list is not random: actives were taken first. Their share in the collection is about 2.4%.
# NSD2 inh – blocks human histone methyltransferase NSD2 | actives 0.54% (n = 310,000) | inhibition, % at 12.5 µM | NSD2 peptide methylation, AlphaScreen, 120 min | AID 743445 | O96028
# miR-122 sensor – inhibitors of miR-122 in Huh7 cells; actives 0.3% (n = 340,000); activation (reporter increase), % at 12.5 µM; Huh7 miR-122 Renilla luciferase sensor, 48 h; neutral wells = 0, positive control = 100;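 active = mean replicate activation score at least 90 and every replicate individually at or above 90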;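 note: higher luciferase means less miR-122 activity so hits act as miR-122 inhibitors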
# Wnt act – Wnt/beta-catenin pathway activation; Wnt/beta-catenin reporter cell assay, activator, plate reader; activation, % at 9.35 µM; actives 1.2% (n = 300,000); AID 743398; in the data active = activation above about 30%, passing the limit was not always enough;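 note: 0% = neutral control wells and 100% = positive control wells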
# Dyrk1A ADPGlo – blocks rat Dyrk1A kinase activity; Q63470; ADP-Glo luminescence, NFATc1 peptide; inhibition, % at 12.5 µM; actives 0.43% (n = 310,000); AID 504441;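 note: plate controls were vehicle with enzyme for no effect and no enzyme for full effect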
# MITF TRPM1 HTS – MITF TRPM1 promoter activation in melanoma cells. SK-MEL-5 TRPM1-promoter luciferase, 24 h; % of positive control, neutral wells = 0. activation, % at 12.5 µM. actives 0.75% (n = 300,000). AID 588334;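 active = mean activation of at least 80% with every replicate also reaching 80%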;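 note: 0% = neutral control wells and 100% = parthenolide positive control wells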
# INS-1E GSIS act – primary screen for activators of insulin secretion dependent on glucose, INS-1E cells, GLuc reporter luminescence | actives 0.61% (n = 370,000) | AID 743287 | INS-1E GLuc reporter insulin secretion, 2-3 h | activation, % at 16.6 µM;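 active = lowest replicate activation of at least 40%, so every replicate reaches that level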;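 note: 0% = median of neutral control wells and 100% = median of IBMX positive control wells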
# Starred values were filed as active, the others as inactive; nt = not tested or not shown; ! = not confirmed by another sample; [ ] = dose if it differs, or a comment. Cut-off read from the data, not from the text of the source, unless noted: active = inhibition above about 50%; inactive = the rest.
SMILES,NSD2 inh,miR-122 sensor,Wnt act,Dyrk1A ADPGlo,MITF TRPM1 HTS,INS-1E GSIS act
CCCOc1ncnc2c1[nH]c1ccccc12,-5,-3,15,6,nt,nt
N#Cc1c(N)n(CCNC(=O)c2ccc(Cl)cc2)c2nc3ccccc3nc12,-1,-4,-1,3,12,nt
C[C@H](CO)N1C[C@H](C)[C@H](CN(C)C(=O)Nc2ccc(F)cc2)Oc2ncc(C#Cc3ccccc3)cc2C1=O,nt,-7[16.7 µM],nt,nt,nt,-22
O=C(O)C[C@@H]1CC[C@@H](NC(=O)CCN2CCCCC2)[C@@H](CO)O1,nt,nt,nt,nt,nt,6
CCC(C)c1ccc(NC(=O)Nc2cccnc2)cc1 (centres undefined),0,4,20,-1,111*,nt
Clc1ccc(COn2nnc3ccccc32)c(Cl)c1,-2,-9,22,11,99*,nt
O=C(Cc1ccccc1)N1CC2(C1)[C@H](c1ccccc1)[C@@H](CO)N2S(=O)(=O)Cc1ccccc1,nt,nt,nt,nt,nt,-2
CCOc1cc(C)c(S(=O)(=O)Nc2ccc3cn[nH]c3c2)cc1C,0,124*,nt,5,-41,nt
CCOc1ccc(-c2nc(-c3cccnc3)no2)cc1,-1,-2,47*,0,13,nt
O=C(NCc1ccco1)/C(=C/c1cccc(C(F)(F)F)c1)c1nc2ccccc2[nH]1,2,-8,-6,-3,-48,-29
CCOC(=O)c1cn[nH]c1NC(=S)Nc1ccc(Cl)cc1,-2,5,36*,nt,nt,-8
CNC[C@@H]1Oc2ccc(NS(=O)(=O)c3cccs3)cc2C(=O)N([C@@H](C)CO)C[C@H]1C,nt,2[16.7 µM],nt,nt,nt,18
COc1ccc(C(C)NCCC(c2ccc(OC(C)C)cc2)c2ccccc2OC)cc1 (centres undefined),0,nt,1,-2,-92,134*
CN(C)c1ccc2nc3ccc(=[N+](C)C)cc-3sc2c1,62*,nt,26,13,-73,-17
CC(C)CC(=O)Nc1nnc(SCC(=O)NC2CCCC2)s1,-4,-3,-2,nt,nt,121*
O=[N+]([O-])c1ccc(C=NNc2ccccc2)cc1,0,2,14,nt,70,nt
NS(=O)(=O)c1ccc(N/N=C/c2ccccc2Br)cc1,3,nt,6,11,12,-53
CCC1(c2ccc(F)cc2)NC(=O)N(CC(=O)NC2CC2)C1=O (centres undefined),-1,-7,31*,12,0,26
COC(=O)c1ccc(C2C(Oc3ccc(OC)cc3)C(=O)N2CCc2ccc(F)cc2)cc1 (centres undefined),-5,-1,nt,1,-5,113*
Cc1ccc(SCc2cn3c(C)csc3n2)cc1,nt,-2,1,0,84*,-40
CCCn1c(NC(=O)C2CCN(C(=O)c3ccccc3C)CC2)nc2ccccc21,3,nt,2,9,-23,-3
C[C@H](CO)N1C[C@H](C)[C@@H](CN(C)Cc2ccccc2)OCCCC[C@H](C)Oc2ccc(NC(=O)Nc3ccc(F)cc3)cc2C1=O,nt,-4[16.7 µM],nt,nt,nt,-17
Cc1ccc(S(=O)(=O)Nc2ccc3nc(N)sc3c2)cc1,1,268*,2,1,-6,nt
C[C@@H]1CN([C@@H](C)CO)C(=O)c2cc(NC(=O)CCN3CCOCC3)ccc2O[C@H]1CN(C)Cc1ccc(C(=O)O)cc1,nt,7[16.7 µM],nt,nt,nt,3
COc1ccc(C(=O)N/N=C/c2c(C)[nH]c(=O)[nH]c2=O)cc1,-6,2,0,-3,-1,1
CO[C@H]1CN(C)C(=O)c2cc(NC(=O)C3CCCC3)ccc2OC[C@H](C)N(C)C[C@@H]1C,nt,-3[16.7 µM],nt,nt,nt,6
C(=C\c1nc(-c2cccnc2)no1)/c1ccccc1,nt,-7,48*,3,75,0
CCc1ccc(S(=O)(=O)Nc2ccc(Cl)cn2)cc1,-1,178*,0,nt,nt,17
Cc1ccc(C)c(OCCn2nnc3ccccc32)c1,-2,-1,0,-1,nt,-22
C[C@@H]1CN([C@H](C)CO)C(=O)c2cc(NC(=O)c3ccncc3)ccc2O[C@@H](C)CCCCO[C@@H]1CN(C)S(=O)(=O)c1ccccc1,nt,-1[16.7 µM],nt,nt,nt,-14

# Assay outcomes deposited in PubChem BioAssay by Broad Institute.
